# Screening results deposited in PubChem by National Center for Advancing Translational Sciences (NCATS).
# Pin1 inhibitor: blocks the human prolyl isomerase Pin1 | Q13526 | Pin1 FP peptide displacement, HiFluor488, 10 min | Potency, µM (top dose mostly 115 µM), for the others: at the highest dose activity, negative = inhibition, actives largely listed as inhibitors | hit rate 0.009% among 390,000; active = well fitted inhibition curve with a large enough effect in the polarisation, with a control signal flat, not every such curve was filed as active; inconclusive = small, poorly fitted or top-dose-only effect, or effect the other way, or a change in a side signal; inactive = no such curve, though single readings can be large or run the other way; the % refers to the polarisation; also: potency is read from the fitted curve at half-maximal effect; % is scaled to controls: 0 for no effect and ±100 for the full control effect
# Target sequence (Q13526 whole entry, looked up): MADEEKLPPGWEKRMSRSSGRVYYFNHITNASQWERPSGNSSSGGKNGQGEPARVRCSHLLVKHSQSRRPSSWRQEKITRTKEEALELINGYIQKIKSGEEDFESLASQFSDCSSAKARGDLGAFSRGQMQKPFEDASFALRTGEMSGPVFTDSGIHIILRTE
# Tb PGK inh: T. brucei PGK inhibition. P07378. PGK/GAPDH coupled, Kinase-Glo luminescence, 60 min. Potency, µM (series often up to 57.5 µM), without a hit: at the top dose activity change, negative = inhibition, hits mostly inhibitors. hit rate 0.043% among 380,000; also: potency is read from the fitted curve at half-maximal effect; % is scaled to controls: 0 for no effect and ±100 for the full control effect; nearly all actives have a fitted effect of over 60% in size
#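 Recombinant glycosomal PGK reaction used 1,3-bisphosphoglycerate generated in-well by GAPDH (100nM final) in 100mM TEA pH 7.6, 5mM MgCl2, 0.01% Tween-20. After 60 minutes at room temperature, ATP was read by Kinase-Glo Plus luminescence end-point.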
# GLS inh: inhibitors of human glutaminase (GLS); O94925; GLS enzymatic activity, qHTS titration; Potency, µM (series often up to 45.5 µM), without a hit: at the top dose activity change, negative = inhibition, hits mostly inhibitors; hit rate 0.21% among 410,000; also: potency is read from the fitted curve at half-maximal effect; % is scaled to controls: 0 for no effect and ±100 for the full control effect
#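 hKGA in 45 mM KH2PO4 (pH 8.2), 0.02% Tween-20 with compound, then 1mM L-Glutamine (stock as added) plus glutamate oxidase/HRP/Amplex red coupling mix. Fluorescence read initially and after 30 min at RT; signal change reflects glutamate formation.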
# IDH1 R132H inh: human IDH1 R132H inhibition. IDH1-R132H enzyme, NADPH consumption, diaphorase/resazurin fluorescence. Potency, µM (titrated, usually from 76.6 µM), for inactives: at the top dose activity change, negative = inhibition, usual class: inhibitors. hit rate 0.093% among 390,000. AID 602179; also: potency is read from the fitted curve at half-maximal effect; % is scaled to controls: 0 for no effect and ±100 for the full control effect; nearly all actives have a fitted effect of over 65% in size
#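 IDH1-R132H (0.5 ug/mL) preincubated 30 min with compound, then NADPH (0.016 mM) and alpha-KG (2 mM) added; 80 min at RT, pH 7.5. Remaining NADPH coupled via diaphorase/resazurin to fluorescence (540/590 nm); concentration-response curves normalized to no-enzyme control.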
# GLS confirm: confirmation of human glutaminase inhibitors. Potency, µM (doses to about 46.1 µM), inactives show at the highest dose activity change, negative = inhibition, most hits filed as inhibitors. AID 624261. shares compounds with GLS inh. biochemical glutaminase enzyme inhibition assay. 35 tested, under 10 active; calls by dose curve
# HRP GOx counter: counter-screen for glutaminase inhibitors: HRP coupled enzyme inhibition; shares compounds with GLS inh; 35 tested, under 10 active; activity change, negative = inhibition, % at 46.1 µM; HRP/glutamate oxidase coupled Amplex Red fluorescence counterscreen
# HEK293 tox: reduces HEK-293 viability in glutaminase inhibitor counter-screen. activity change, negative = cytotoxicity, % at 46.1 µM. AID 624264. shares compounds with GLS inh. HEK-293 viability, CellTiter-Glo luminescence, 24 h. 35 tested, under 10 active
# * = called active by the depositor; ? = inconclusive; / = no result shown. An excerpt weighted towards active compounds, which were near 0.33% of everything screened. Unless noted, calls follow the shape of the dose curve; as a rule, active = well fitted curve in the direction sought with a large enough effect; inconclusive = small, poorly fitted or top-dose-only effect, or another doubt; inactive = no such curve, though single readings can be large; an effect the other way counts as inactive or inconclusive.
SMILES,Pin1 inhibitor,Tb PGK inh,GLS inh,IDH1 R132H inh,GLS confirm,HRP GOx counter,HEK293 tox
O=C(CN1C(=O)/C(=C/c2ccco2)SC1=S)Nc1ccc(C(=O)O)c(O)c1,34%,28µM*,22µM*,-5%,/,/,/
COc1ccc(C(=O)Nc2c(O)ccc3ccccc23)cc1OC,8%,-5%,-29%,9%,/,/,/
O=C(Nc1ccccc1O)c1cccc(S(=O)(=O)Nc2ccccc2O)c1,-1%,-5%,10µM*,2%,?,?,1
COc1cc(OC)cc(C(=O)O/N=C(\N)c2ccccn2)c1,-8%,-2%,-6%,17%,/,/,/
N[C@@H](C(=O)N[C@H]1C(=O)N2C(C(=O)O)=C(Cl)CC[C@H]12)c1ccccc1,/,/,1%,/,/,/,/
CCOC(=O)CC(NS(=O)(=O)c1ccc2[nH]cc(C(=O)O)c(=O)c2c1)c1ccc(OCC)c(OC)c1 (stereo not given),-8%,?,16µM*,-2%,21µM*,6,-1
COc1ccccc1NC(=O)c1cc(S(=O)(=O)NCc2ccccc2)ccc1F,3%,7%,?,-11%,6%,-1,3
COc1ccc(O)c(C2Nc3ccccc3C(=O)N2Cc2ccccc2)c1 (stereo not given),1%,/,/,/,/,/,/
Cc1ccc([S+](=O)([O-])Nc2nn3c(=O)c4ccccc4nc3s2)cc1C,0%,/,/,/,/,/,/
Cc1cc2c(s1)c(/C=N/O)c(C(=O)NCc1ccccc1F)n2C,0%,/,/,/,/,/,/
O=S(=O)(Nc1ccccc1O)c1cccc2cccnc12,7%,7%,?,15%,-3%,?,-5
COc1ccc(S(=O)(=O)Nc2cccc3ccc(O)cc23)cc1,-3%,0%,11µM*,6%,-3%,?,?
NS(=O)(=O)c1ccc(CNS(=O)(=O)c2cc(C(=O)O)ccc2Cl)cc1,-21%,-9%,11µM*,6%,5.8µM*,-1,-12
Cc1ccc(NS(=O)(=O)c2cc(C(=O)O)ccc2Cl)cc1,-8%,2%,11µM*,6%,?,-3,-5
CCN(CC)c1ccc(NC(=O)COc2ccccc2C#N)cc1S(=O)(=O)Nc1ccccc1OC,6%,-5%,?,3%,-1%,-3,-10
Cc1ccc(S(=O)(=O)Nc2ccccc2/C=N/c2nc3ccccc3n2C)cc1,55%,-1%,?,10%,?,7,-7
CN(C)CCCNc1ncnc2ccc(-c3ccc4c(c3)OCO4)cc12,2%,/,/,/,/,/,/
CC(=O)Nc1ccc(S(=O)(=O)N2CCN(S(=O)(=O)c3ccc4c(c3)OCCO4)CC2)cc1,2%,/,/,/,/,/,/
CCC(C)[C@H](NC(=O)[C@@H]1Cc2c([nH]c3ccccc23)C2c3ccccc3C(=O)N21)C(=O)N1CCC[C@@H]1C(=O)O (stereo not given in full),-19%,1%,?,-3%,/,/,/
